Assay results taken from PubChem BioAssay (NCI).
Values joined by “and” are separate entries in the source; they are usually repeats but may differ in a detail not shown here. Equal entries are not always repeated. Compounds without any hit were thinned out: in the full panel of roughly 83,000, 20% have a hit.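 Percent growth is the endpoint: 0 to 100 indicates growth inhibition (40 means 60% inhibition), 0 means no net growth, and negative values indicate cell death.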 Active and inactive are the calls of the source. The calls were made as follows: active = growth percent below 10; inactive = the rest.

Experiments:
Assay in all cases: NCI-60 one-dose screen, 48 h (100 = growth as untreated, 0 = no growth, -100 = all killed)
HCT-15 colon = conditions: 10 µM unless noted
HT29 colon = conditions: 10 µM unless noted
SNB-75 CNS = conditions: 10 µM unless noted
SNB-19 CNS = conditions: 10 µM unless noted
U251 CNS = conditions: 10 µM unless noted
PC-3 prostate = conditions: 10 µM unless noted
SK-MEL-5 melanoma = conditions: 10 µM unless noted
UACC-62 melanoma = system: UACC-62 melanoma
LOX IMVI melanoma = conditions: 10 µM unless noted
SK-MEL-28 melanoma = conditions: 10 µM unless noted
SK-MEL-2 melanoma = conditions: 10 µM unless noted
EKVX NSCLC = conditions: 10 µM
SN12C renal = conditions: 10 µM unless noted
UO-31 renal = conditions: 10 µM unless noted
TK-10 renal = system: TK-10 renal
ACHN renal = conditions: 10 µM unless noted
CAKI-1 renal = conditions: 10 µM unless noted
A498 renal = conditions: 10 µM unless noted
CCRF-CEM leukemia = conditions: 10 µM
MOLT-4 leukemia = conditions: 10 µM unless noted

Measured: growth

CCCCOc1ccc(Nc2cc(Cl)ccc2C(=O)O)cn1
inactive: HCT-15 colon 104% and 89.1% | HT29 colon 115% | SNB-75 CNS 98.7% and 115% | SNB-19 CNS 96.6% and 106% | U251 CNS 98.1% and 96.9% | PC-3 prostate 93.6% | SK-MEL-5 melanoma 99.4% and 102% | UACC-62 melanoma; 10 µM unless noted 97.9% and 98.1% | LOX IMVI melanoma 107% and 90.5% | SK-MEL-28 melanoma 122% and 113% | SK-MEL-2 melanoma 79.3% and 112% | EKVX NSCLC 101% and 98.6% | SN12C renal 94.2% and 104% | TK-10 renal; 10 µM unless noted 112% and 121% | ACHN renal 106% and 89.9% | CAKI-1 renal 97.7% and 94.4% | A498 renal 102% | CCRF-CEM leukemia 82.3% and 95% | MOLT-4 leukemia 94.6% and 108%
6.77% (active) and 86.2% (inactive): UO-31 renal

COc1cc(C(O)C2C(=O)OCC2C2(c3ccc4c(c3)OCO4)SCCCS2)cc(OC)c1OC (configuration not stated)
inactive: HCT-15 colon 96.6% | HT29 colon 102% | SNB-19 CNS 96.4% | U251 CNS 100% | PC-3 prostate 84.1% | SK-MEL-5 melanoma 99.1% | UACC-62 melanoma; 10 µM unless noted 87.5% | LOX IMVI melanoma 92.1% | SK-MEL-28 melanoma 108% | SK-MEL-2 melanoma 95.6% | EKVX NSCLC 88.7% | SN12C renal 101% | UO-31 renal 93.2% | TK-10 renal; 10 µM unless noted 98.2% | ACHN renal 103% | CAKI-1 renal 93.8% | A498 renal 84.4% | CCRF-CEM leukemia 98.2% | MOLT-4 leukemia 94%

O=C(/C=C/c1ccccc1)c1ccccc1
inactive: HCT-15 colon 86.3% | SNB-75 CNS 101% | SNB-19 CNS 79% | U251 CNS 75.1% | PC-3 prostate 111% | SK-MEL-5 melanoma 84.4% | UACC-62 melanoma; 10 µM unless noted 102% | LOX IMVI melanoma 89.7% | SK-MEL-28 melanoma 115% | SK-MEL-2 melanoma 101% | EKVX NSCLC 93.4% | SN12C renal 100% | UO-31 renal 79.3% | TK-10 renal; 10 µM unless noted 114% | ACHN renal 107% | CAKI-1 renal 99.2% | A498 renal 94.2%

CN(C)CC1CCCCCC(CN(C)C)C1=O (configuration not stated)
inactive: HT29 colon 31.8% | SNB-75 CNS 98.4% | SNB-19 CNS 108% | U251 CNS 89% | PC-3 prostate 86.7% | SK-MEL-5 melanoma 104% | UACC-62 melanoma; 10 µM unless noted 91.9% | LOX IMVI melanoma 81.3% | SK-MEL-28 melanoma 94.8% | SK-MEL-2 melanoma 106% | EKVX NSCLC 111% | SN12C renal 94.9% | UO-31 renal 10.5% | A498 renal 117% | MOLT-4 leukemia 20.7%
active: HCT-15 colon 7.44% | TK-10 renal; 10 µM unless noted -22.3% | ACHN renal -49.8% | CAKI-1 renal -48.5% | CCRF-CEM leukemia -23.7%

NC(Cc1c[nH]c2ccccc12)C(=O)O (configuration not stated)
inactive: HCT-15 colon 107% and 104% | HT29 colon 110% and 97.4% | SNB-75 CNS 94.4% and 79.6% | SNB-19 CNS 104% | U251 CNS 103% and 97.4% | PC-3 prostate 91% and 86.7% | SK-MEL-5 melanoma 124% and 101% | UACC-62 melanoma; 10 µM unless noted 87.3% and 92.5% | LOX IMVI melanoma 96.1% and 95.8% | SK-MEL-28 melanoma 132% and 106% | SK-MEL-2 melanoma 110% | EKVX NSCLC 93.1% and 101% | SN12C renal 101% | UO-31 renal 91.9% and 72.6% | TK-10 renal; 10 µM unless noted 103% and 98.8% | ACHN renal 99.8% and 100% | CAKI-1 renal 85% | A498 renal 109% and 106% | CCRF-CEM leukemia 105% and 102%
3.12% (active) and 100% (inactive): MOLT-4 leukemia

COc1ccc(C(=O)CC(c2ccccc2)C(C#N)c2ccccc2)cc1 (configuration not stated)
inactive: HCT-15 colon 96.5% | HT29 colon 82.3% | SNB-75 CNS 83.8% | SNB-19 CNS 92.4% | U251 CNS 83.2% | PC-3 prostate 64.8% | SK-MEL-5 melanoma 86.6% | LOX IMVI melanoma 85.2% | SK-MEL-28 melanoma 97% | SK-MEL-2 melanoma 71.6% | EKVX NSCLC 84.9% | SN12C renal 86.8% | UO-31 renal 69.2% | TK-10 renal; 10 µM unless noted 88% | ACHN renal 88.8% | CAKI-1 renal 74.2% | A498 renal 86.5% | CCRF-CEM leukemia 84.1% | MOLT-4 leukemia 76.4%

Cc1cc(-c2ccc(N=Nc3ccc4c(S(=O)(=O)O)cc(S(=O)(=O)O)c(N)c4c3O)c(C)c2)ccc1N=Nc1ccc2c(S(=O)(=O)O)cc(S(=O)(=O)O)c(N)c2c1O
inactive: HCT-15 colon 96.6% | SNB-75 CNS 112% | SNB-19 CNS 111% | U251 CNS 97.6% | PC-3 prostate 81.9% | SK-MEL-5 melanoma 94.1% | UACC-62 melanoma; 10 µM unless noted 77.3% | LOX IMVI melanoma 96.9% | SK-MEL-28 melanoma 120% | SK-MEL-2 melanoma 112% | EKVX NSCLC 86.6% | SN12C renal 99.1% | UO-31 renal 74.1% | TK-10 renal; 10 µM unless noted 112% | ACHN renal 91.6% | CAKI-1 renal 86.9% | A498 renal 103% | CCRF-CEM leukemia 85.7%

COc1ccc2cc1Oc1ccc(cc1)C[C@H]1c3cc(c(OC)cc3CCN1C)Oc1c(OC)c(OC)cc3c1[C@H](C2)N(C)CC3
inactive: SNB-19 CNS 57.7% | U251 CNS 24.2% | PC-3 prostate 28.8% | SK-MEL-5 melanoma 21.1% | UACC-62 melanoma; 10 µM 103% | UACC-62 melanoma; 100 µM 80.7% and 64.2% | SK-MEL-2 melanoma 131% | EKVX NSCLC 80.5% | SN12C renal 82.2% | TK-10 renal; 10 µM 76.7% | TK-10 renal; 100 µM 71.7% and 56.9% | ACHN renal 74.1% | CAKI-1 renal 68.9% | A498 renal 72.1% | MOLT-4 leukemia 28.2%
active: HCT-15 colon 3.41% | HT29 colon -32.7% | SNB-75 CNS -7.64% | LOX IMVI melanoma -43.7% | UO-31 renal 3.4% | CCRF-CEM leukemia 3.76%

Nc1ncnc2c1ncn2C1OC(COP(=O)(O)O)C(O)C1O (configuration not stated)
inactive: HCT-15 colon 109% | HT29 colon 114% | SNB-75 CNS 93.1% | SNB-19 CNS 103% | U251 CNS 112% | PC-3 prostate 101% | SK-MEL-5 melanoma 117% | UACC-62 melanoma; 10 µM unless noted 104% | LOX IMVI melanoma 108% | SK-MEL-28 melanoma 119% | EKVX NSCLC 113% | SN12C renal 99.9% | UO-31 renal 100% | TK-10 renal; 10 µM unless noted 122% | ACHN renal 103% | CAKI-1 renal 106% | CCRF-CEM leukemia 105% | MOLT-4 leukemia 109%

Nc1ccc2c(O)cc(S(=O)(=O)O)cc2c1
inactive: HCT-15 colon 104% and 105% | HT29 colon 102% and 106% | SNB-75 CNS 99.7% | SNB-19 CNS 91.6% and 104% | U251 CNS 101% | PC-3 prostate 85.5% | SK-MEL-5 melanoma 96.6% and 104% | UACC-62 melanoma; 10 µM unless noted 93.7% and 103% | LOX IMVI melanoma 92.8% | SK-MEL-28 melanoma 101% and 114% | SK-MEL-2 melanoma 108% and 92.1% | EKVX NSCLC 102% and 110% | SN12C renal 95.4% and 86.9% | UO-31 renal 69.5% and 63.5% | TK-10 renal; 10 µM unless noted 94.4% and 143% | ACHN renal 95.8% and 92.8% | CAKI-1 renal 87.1% | A498 renal 102% and 100% | CCRF-CEM leukemia 74.6% | MOLT-4 leukemia 87.3% and 92.5%

OC1COC(OCc2ccccc2)C(O)C1O (configuration not stated)
inactive: HCT-15 colon 98% | HT29 colon 111% | SNB-75 CNS 90.5% | U251 CNS 95.4% | PC-3 prostate 105% | SK-MEL-5 melanoma 101% | UACC-62 melanoma; 10 µM unless noted 106% | LOX IMVI melanoma 94% | SK-MEL-28 melanoma 104% | SK-MEL-2 melanoma 99% | SN12C renal 99.4% | UO-31 renal 81.9% | ACHN renal 106% | CAKI-1 renal 105% | A498 renal 92.9% | MOLT-4 leukemia 98.9%

N#CC(C#N)N=Nc1ccc(Cl)cc1
active: CAKI-1 renal 4.49%
inactive: HCT-15 colon 15.1% | HT29 colon 24.7% | SNB-75 CNS 72% | SNB-19 CNS 94.2% | U251 CNS 88.7% | PC-3 prostate 54.7% | SK-MEL-5 melanoma 79.6% | LOX IMVI melanoma 53.5% | SK-MEL-28 melanoma 42.2% | SK-MEL-2 melanoma 77.3% | EKVX NSCLC 77% | SN12C renal 33.5% | UO-31 renal 10.6% | TK-10 renal; 10 µM unless noted 42.9% | ACHN renal 26.9% | A498 renal 86% | CCRF-CEM leukemia 28.6% | MOLT-4 leukemia 37.6%

O=C1OC(C(O)C(O)CO)C(O)=C1O (configuration not stated)
inactive: HCT-15 colon 99.8% and 100% | HT29 colon 102% and 96.4% | SNB-75 CNS 100% and 90.4% | SNB-19 CNS 100% and 98.4% | U251 CNS 104% and 92.5% | PC-3 prostate 93.2% and 85.3% | SK-MEL-5 melanoma 97.2% and 106% | UACC-62 melanoma; 10 µM unless noted 103% and 99.8% | LOX IMVI melanoma 104% and 99.2% | SK-MEL-28 melanoma 118% and 107% | SK-MEL-2 melanoma 92.9% and 101% | EKVX NSCLC 110% and 99.5% | SN12C renal 107% and 101% | UO-31 renal 104% and 94.2% | TK-10 renal; 10 µM unless noted 124% and 100% | ACHN renal 105% and 103% | CAKI-1 renal 104% and 102% | A498 renal 129% and 116% | CCRF-CEM leukemia 102% and 101% | MOLT-4 leukemia 121% and 105%
